# Experimental data: PubChem BioAssay AID2796 (The Scripps Research Institute Molecular Screening Center, 2010)
# In all, about 320,000 compounds went through this assay and about 8,000 (2.5%) were called active. For the sample, actives were picked, then their nearest neighbours and some compounds at random. Unmarked numbers belong to inactive results. No stated cut-off is given here; in the data, active means activation above about 47%; inactive means the rest.
# Target: Aryl hydrocarbon receptor (Homo sapiens) (UniProt P35869)
# Assay: AHR activators, primary screen, cell-based, luminescence, luciferase reporter, human (AID 2796);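 further: 0% = vehicle wells and 100% = reference agonist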
# Conditions: AHR-responsive luciferase reporter cells, at 5 µM, active compounds read high
# Sequence of Aryl hydrocarbon receptor (Homo sapiens) (P35869 whole entry, looked up): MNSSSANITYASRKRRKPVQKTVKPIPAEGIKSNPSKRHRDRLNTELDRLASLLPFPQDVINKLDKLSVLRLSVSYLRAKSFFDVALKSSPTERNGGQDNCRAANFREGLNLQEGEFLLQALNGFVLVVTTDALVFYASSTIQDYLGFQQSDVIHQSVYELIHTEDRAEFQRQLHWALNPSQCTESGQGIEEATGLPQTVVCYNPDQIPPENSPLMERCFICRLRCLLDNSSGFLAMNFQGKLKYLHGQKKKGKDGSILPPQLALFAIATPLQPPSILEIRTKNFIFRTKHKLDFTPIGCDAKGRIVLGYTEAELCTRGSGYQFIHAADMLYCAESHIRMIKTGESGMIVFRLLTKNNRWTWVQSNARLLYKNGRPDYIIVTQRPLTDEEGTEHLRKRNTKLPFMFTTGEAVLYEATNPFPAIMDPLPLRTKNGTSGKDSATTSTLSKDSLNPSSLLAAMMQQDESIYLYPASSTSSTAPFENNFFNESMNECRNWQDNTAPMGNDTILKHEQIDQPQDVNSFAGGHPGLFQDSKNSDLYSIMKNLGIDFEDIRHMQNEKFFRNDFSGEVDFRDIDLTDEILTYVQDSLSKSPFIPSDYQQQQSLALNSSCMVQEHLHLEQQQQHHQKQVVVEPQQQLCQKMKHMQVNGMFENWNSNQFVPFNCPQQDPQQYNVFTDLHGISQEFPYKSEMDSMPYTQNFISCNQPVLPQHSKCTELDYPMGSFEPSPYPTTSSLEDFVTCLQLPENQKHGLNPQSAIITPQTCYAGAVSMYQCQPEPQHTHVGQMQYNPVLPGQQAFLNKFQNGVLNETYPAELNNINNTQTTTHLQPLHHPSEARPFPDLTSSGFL
row,Compound,activation
1,Cc1ccc(-c2nnc(-n3nnc4ccccc43)c3ccccc23)cc1,1.43%
2,CCOC(=O)c1ccc(NC(=O)c2ccc(NC(=O)C3CCCO3)cc2)cc1 (configuration not stated),3.91%
3,COc1ccc(C)cc1-n1nnnc1SCc1nc2ccccc2c(=O)[nH]1,24.9%
4,CC1=NN(C(N)=S)C(=O)C1N=Nc1cc(Cl)ccc1Cl (configuration not stated),11.5%
5,CCN1CCN(C(=O)CN(C)S(=O)(=O)c2ccc3ccccc3c2)CC1,-1.56%
6,CCCCn1c(SCC(=O)N2CCOCC2)nc2c1c(=O)n(C)c(=O)n2C,0.02%
7,COc1c(O)cccc1-c1nnn(CCC(=O)OCC(=O)c2ccccc2)n1,1.67%
8,COc1ccc(Nc2nc(=O)[nH]nc2C)cc1,-3.65%
9,O=C1c2ccccc2C(=O)C1c1ccccc1F,1.57%
10,Cn1cccc1/C=N/NC(=O)c1ccc(OC(F)(F)C(F)F)cc1,3.37%
11,O=C(Nc1ccncc1)c1cc2ccccc2o1,0.11%
12,CCOC(=O)C1CCN(c2ncnc3c2c(-c2ccccc2)cn3-c2ccc(C)cc2)CC1,-0.73%
13,CCOc1ccc(C(O)Cc2nc3ccccc3n2C)cc1 (configuration not stated),118% (active)
14,Cc1ccc(SCC2=NNC(=O)C2)cc1,-1.28%
15,CCOC(=O)c1cccc(NC(=O)C2CCCN(S(=O)(=O)c3cnc[nH]3)C2)c1 (configuration not stated),0.81%
16,COc1ccccc1NC(=O)CCCc1c[nH]c2ccccc12,6.67%
17,CCOC(=O)c1cc2ccccc2n1CC(=O)c1ccccc1,24%
18,COc1ccc(/C=N/Nc2cc(N3CCOCC3)nc(C)n2)c(OC)c1,69.5% (active)
19,Cc1ccc(NC(=O)c2cc([N+](=O)[O-])ccc2Cl)c(O)c1,49% (active)
20,COc1ccc(Nc2oc(-c3ccccc3Cl)nc2C#N)cc1,-7.03%
21,CC(C)OCCCNC(=S)N1CCC(C(=O)c2ccc3c(c2)OCCO3)CC1,1.57%

row,Compound,activation
1,O=C(COc1ccccc1F)NNC(=O)c1cc(Br)ccc1Cl,4.62%
2,O=C1/C(=C\Nc2ccccc2)CCN1c1ncccn1,66.5% (active)
3,CN(CC(=O)Nc1ccc(Cl)cc1)CC(=O)Nc1cccc2ccccc12,5.21%
4,O=C(Nc1ccc(Cl)cc1)N1CCc2[nH]c3ccccc3c2C1,25.4%
5,CC(C)C(=O)Nc1c(C(=O)c2ccc(F)cc2)oc2ccccc12,132% (active)
6,CSc1ccc(C#N)cc1NC(=O)c1ccc(Cl)cc1,96.9% (active)
7,COc1ccc(COCCN2CCN(S(=O)(=O)c3ccccc3)CCC2=O)cc1,2.49%
8,C=CCNc1nc(N)c(C(=C(C#N)C#N)c2ccccc2)s1,5.13%
9,S=c1[nH]cc(-c2ccc(Cl)cc2)n1-c1ccccc1,6.37%
10,COc1ccc(N2C(=O)c3cccc4cccc(c34)C2=O)nn1,65% (active)
11,S=c1[nH]nc(COc2ccccc2)n1-c1ccccc1,-2.15%
12,O=C(/C=C/c1ccc(Cl)cc1)NCCCn1ccnc1,7.43%
13,CCN1C(=O)/C(=C2\SC(N3CCCCC3)=NC2=O)c2ccccc21,22.2%
14,COc1ccc(N2CCN(C(=O)Cn3cnc4sc(C)c(S(=O)(=O)N5CCOCC5)c4c3=O)CC2)cc1,-4.91%
15,Cc1c(NC(=O)c2coc(=O)c(Br)c2)c(=O)n(-c2ccccc2)n1C,0.64%
16,CCC(C)Sc1nc(C)nc2c1c(=O)n(C)c(=O)n2C (configuration not stated),54% (active)
17,CCC(CO)Oc1cc(NC(=O)c2cccc3ccccc23)c2ncn(C(C)C)c2c1 (configuration not stated),5.86%
18,CC(C)CC1NC(=O)c2cc(Cl)ccc2-n2c1nc1ccccc1c2=O (configuration not stated),20.2%
19,COc1cccc(N(Cc2nnc3n2CCCCC3)C(=O)Nc2ccccc2F)c1,8.31%
20,O=C(COc1ccccc1)Nc1ccc(C(=O)N2CCCC2)cc1,-2.51%
21,CN1CCc2ccccc2C1Cc1ccccc1NC(=O)c1sc2ccccc2c1Cl (configuration not stated),11.4%

row,Compound,activation
1,C/C(=N\Nc1nc(N2CCOCC2)nc(N2CCOCC2)n1)c1ccc([N+](=O)[O-])cc1,0.4%
2,CCOC(OCC)c1ccc(/C=C\c2nccc(N)n2)cc1,2.83%
3,CC(C)(C)Oc1ccccc1Nc1nc(NCCO)nc(N2CCCC2)n1,53.9% (active)
4,O=C(Nn1c(-c2ccc(Cl)cc2)nc2ccccc2c1=O)c1cccnc1Cl,104% (active)
5,COCCNc1nc(-c2ccccc2)nc2c1oc1ccccc12,88.9% (active)
6,Cc1sc2ncnc(Sc3nc4ccccc4s3)c2c1C,47.2% (active)
7,Cn1cccc1/C=N/NC(=O)CNc1cccc2ccccc12,5.35%
8,CN1C(=O)/C(=N/OC(=O)c2ccccc2Br)c2ccccc21,-2.06%
9,CCCCCOc1ccc(CSC2=NCCN2)cc1[N+](=O)[O-],6.95%
10,CC1(C)CC(=O)C=C(NCCN2CCNCC2)C1,3.32%
11,Cc1ccc(C(=O)NNC(=O)c2cccs2)cc1,-3.24%
12,c1ccc(-c2cc(-c3nnc4sc(-c5ccccn5)nn34)[nH]n2)cc1,-8.07%
13,COc1ccccc1/C=N/Nc1nc(C)c(C(C)=O)s1,33.6%
14,Cc1ccc2nc(C)cc(N/N=C/c3ccc(F)cc3)c2c1,10.9%
15,COc1cc2nc(Cl)nc(NCCO)c2cc1OC,-0.57%
16,CC(=O)NC(CC(=O)Nc1ccc(S(=O)(=O)N2CCOCC2)cc1)c1ccccc1 (configuration not stated),0.88%
17,Cc1cc([N+](=O)[O-])c(NC2CCCCC2)c([N+](=O)[O-])c1,-4%
18,C/C(=N/NC(=O)c1ccncc1)c1ccc2c(c1)OCO2,24.8%
19,C[C@H](C(=O)CC(=O)OC(C)(C)C)[C@H](O)c1ccc(C(F)(F)F)cc1,1.94%
20,OCCCNc1nccc(-c2cc(Nc3cccc(Cl)c3)ncn2)n1,-11.1%
